# Data reported in PubChem BioAssay AID2330 (Broad Institute, 2010).
# Out of some 37,000 compounds screened, about 2,800 (7.6%) were called active. Roughly 1% stayed inconclusive and do not appear here. The list comes from a sample in which actives are over-represented; it also holds similar structures and randomly drawn compounds. Values without a mark were called inactive. Cut-off read from the data, not from the text of the source: active = inhibition above about 80%; inconclusive = no clear call, values can overlap the other calls; inactive = below that.
# Test: NOMO-1 AML cell viability reduction, primary screen, STK33 inhibitor project, CellTiter-Glo luminescence (AID 2330)
# Conditions: NOMO-1 AML viability, 72 h, stronger effect = higher value, concentration not given here
row,Structure (SMILES),inhibition
1,C[C@H]1CN([C@@H](C)CO)C(=O)c2cc(NC(=O)Cn3cnnn3)ccc2O[C@@H]1CN(C)S(=O)(=O)c1cccs1,-7.03%
2,C[C@H](CO)N1C[C@H](C)[C@H](CN(C)Cc2ccc3c(c2)OCO3)Oc2c(NC(=O)NC3CCCCC3)cccc2C1=O,42.4%
3,CC(C)NC(=O)Nc1ccc2c(c1)C(=O)N([C@H](C)CO)C[C@H](C)[C@@H](CN(C)S(C)(=O)=O)OCCCC[C@@H](C)O2,34%
4,COc1cc(O[C@@H]2O[C@H](CO[C@H]3OC[C@](O)(COC(=O)c4ccc(O)c(OC)c4)[C@H]3O)[C@@H](O)[C@H](O)[C@H]2O)ccc1O,120% (active)
5,O=C(CSc1nccc(=O)[nH]1)Nc1ccc([N+](=O)[O-])cc1,11.7%
6,C[C@H](CO)N1C[C@H](C)[C@@H](CN(C)Cc2ccc(Cl)c(Cl)c2)Oc2c(NC(=O)C3CCCCC3)cccc2C1=O,102% (active)
7,C[C@@H]1CN([C@@H](C)CO)C(=O)Cc2cc(NC(=O)Cn3cnnn3)ccc2O[C@@H]1CN(C)S(=O)(=O)c1cn(C)cn1,-10.4%
8,C[C@@H]1CN([C@H](C)CO)C(=O)Cc2cc(NC(=O)C3CCCCC3)ccc2O[C@H]1CN(C)S(=O)(=O)c1ccc(Cl)cc1,28.6%
9,COc1ccc(C(=O)CSc2nc3ccc(OC)cc3[nH]2)cc1,3.9%
10,Cc1ccc(S(=O)(=O)N(C)C[C@@H]2Oc3c(NC(=O)Nc4c(C)noc4C)cccc3C(=O)N([C@@H](C)CO)C[C@@H]2C)cc1,22.7%
11,CN1CCN(CC(=O)Nc2sc3c(c2C#N)CCC(C(C)(C)C)C3)CC1 (centres undefined),115% (active)
12,CC(C)NC(=O)N(C)C[C@H]1Oc2c(NS(=O)(=O)c3ccc(Cl)cc3)cccc2C(=O)N([C@@H](C)CO)C[C@H]1C,12.1%
13,C[C@H](CO)N1C[C@H](C)[C@H](CN(C)S(=O)(=O)c2cn(C)cn2)Oc2c(NC(=O)c3ccncc3)cccc2C1=O,29.1%
14,Cn1c(=O)c2c(nc(SCC(=O)O)n2Cc2ccc(F)cc2)n(C)c1=O,17.9%
15,C[C@H]1CN([C@@H](C)CO)C(=O)c2cc(NS(=O)(=O)c3ccc(F)cc3)ccc2O[C@H]1CN(C)CC1CC1,16.3%
16,Cc1ccc(S(=O)(=O)N(C)C[C@H]2Oc3ccc(NS(C)(=O)=O)cc3CC(=O)N([C@@H](C)CO)C[C@H]2C)cc1,1.2%
17,COc1c2c(cc3occ(-c4ccc5c(c4)OCO5)c(=O)c13)OC(C)(C)C=C2,23.7%
18,COc1ccc(Cl)cc1NC(=O)CSc1nnc(-c2ccc(Cl)c(Cl)c2)n1C,17.7%
19,COc1ccc(S(=O)(=O)N(C)C[C@H]2Oc3ccc(NC(=O)Nc4c(C)noc4C)cc3C(=O)N([C@H](C)CO)C[C@H]2C)cc1,8.03%
20,Cc1noc(C)c1S(=O)(=O)Nc1ccc2c(c1)C(=O)N([C@@H](C)CO)C[C@@H](C)[C@H](CN(C)C(=O)Nc1cccc3ccccc13)O2,7.46%
21,COc1ccc(NC(=O)CN2CCN(S(=O)(=O)c3ccc4ccccc4c3)CC2)cc1,8.78%
22,COc1ccc(S(=O)(=O)Nc2cccc3c2O[C@@H](CN(C)Cc2ccc(-c4ccccc4)cc2)[C@H](C)CN([C@H](C)CO)C3=O)cc1,22.4%

row,Structure (SMILES),inhibition
1,CC(C)NC(=O)Nc1cccc2c1O[C@H](CN(C)S(=O)(=O)c1cccs1)[C@@H](C)CN([C@H](C)CO)C2=O,-9.32%
2,Cc1ccc(-n2nnnc2-c2cnn(-c3ccccc3)c2C)cc1,29.6%
3,C[C@@H]1CCCCO[C@H](CN(C)S(C)(=O)=O)[C@@H](C)CN([C@H](C)CO)C(=O)c2cc(NS(=O)(=O)c3ccc(Cl)cc3)ccc2O1,4.39%
4,COc1cccc(-c2cc(C(F)(F)F)n3nc(C(=O)NCc4ccccn4)cc3n2)c1,12.5%
5,COc1ccc(S(=O)(=O)N(C)C[C@H]2Oc3ccc(N(C)C)cc3C(=O)N([C@@H](C)CO)C[C@@H]2C)cc1,11.7%
6,C[C@@H]1CN([C@@H](C)CO)C(=O)c2cccc(NC(=O)c3ccc(-c4nccs4)cc3)c2O[C@H]1CN(C)Cc1ccc(Cl)c(Cl)c1,97.3% (active)
7,O=C1C(=O)N(CCn2c3ccccc3c3nc4ccccc4nc32)c2ccccc21,119% (active)
8,COC(=O)c1cc(OC)c(OC)cc1NC(=O)c1cc(-c2ccc(C)o2)nc2ccccc12,92.8% (active)
9,COc1ccc(OC)c(S(=O)(=O)N(C)CC(=O)Nc2cccc(Cl)c2C)c1,-0.499%
10,O=C1CC(c2ccccc2)C(=O)N1c1ccc(F)cc1 (centres undefined),22.5%
11,CN(C)c1nc(SCCO)nc(N(C)C)n1,33.8%
12,NC(=O)CSc1nnc(-c2ccccc2F)n1-c1ccccc1,26.5%
13,COc1ccc(S(=O)(=O)N(C)C[C@H]2Oc3ccc(NS(C)(=O)=O)cc3C(=O)N([C@H](C)CO)C[C@H]2C)cc1,-0.557%
14,C[C@@H]1CC[C@]2(C)[C@H](CC[C@@H](O)[C@]2(C)O)[C@@]1(C)CC(=O)c1ccoc1,9.78%
15,C[C@H](CO)N1C[C@H](C)[C@@H](CN(C)Cc2ccc(Cl)c(Cl)c2)Oc2ccc(NS(=O)(=O)c3ccccc3)cc2C1=O,20.4%
16,Cc1nc(SCC(=O)Nc2ccc(C(=O)O)cc2)[nH]c(=O)c1C,24.5%
17,Cc1ccc(OCC(=O)Nc2cccc(NC(=O)c3ccco3)c2)cc1C,30.6%
18,C[C@@H]1CN([C@H](C)CO)C(=O)c2cc(NS(=O)(=O)c3cccs3)ccc2O[C@H]1CN(C)Cc1ccncc1,-4.5%
19,COc1ccc(S(=O)(=O)Nc2ccc3c(c2)C(=O)N([C@H](C)CO)C[C@H](C)[C@H](CN(C)Cc2ccc(C(F)(F)F)cc2)O3)cc1,51.7%
20,C=CCNc1nc(C)nc(OC)n1,-5.74%
21,COc1cccc2cc(C(=O)Nc3sc4c(c3C(N)=O)CCCCC4)c(=O)oc12,6.77%
22,Cc1cc(=O)[nH]c(SCc2cn3c(C)cc(C)nc3n2)n1,-6.02%

row,Structure (SMILES),inhibition
1,C[C@H]1CN([C@@H](C)CO)C(=O)c2cccc(NS(=O)(=O)c3ccccc3)c2O[C@@H]1CN(C)C(=O)Nc1ccc(C(F)(F)F)cc1,-8.64%
2,C[C@H]1CN([C@@H](C)CO)C(=O)Cc2cc(NC(=O)Cc3ccccc3)ccc2O[C@@H]1CN(C)Cc1ccc(Cl)c(Cl)c1,96.8% (active)
3,C[C@H]1CN([C@@H](C)CO)C(=O)c2cccc(NS(=O)(=O)c3ccc(F)cc3)c2O[C@@H]1CN(C)Cc1ccncc1,-1.34%
4,CSC1=N/C(=C\C=C\c2cccs2)C(=O)S1,123% (active)
5,C[C@@H]1CN([C@@H](C)CO)C(=O)c2cccc(NC(=O)c3cnccn3)c2O[C@H]1CN(C)Cc1ccc(C(=O)O)cc1,-15.7%
6,CC(C)NC(=O)Nc1cccc2c1O[C@@H](CN(C)S(=O)(=O)c1ccc(F)cc1)[C@@H](C)CN([C@H](C)CO)C2=O,-7.11%
7,C[C@H](CO)N1C[C@H](C)[C@H](CN(C)Cc2ccccc2)Oc2ccc(NC(=O)Cc3ccccc3)cc2C1=O,7.66%
8,COc1ccc(S(=O)(=O)Nc2ccc3c(c2)CC(=O)N([C@H](C)CO)C[C@H](C)[C@H](CN(C)Cc2ccc(C(F)(F)F)cc2)O3)cc1,125% (active)
9,C[C@@H]1CN([C@@H](C)CO)C(=O)c2cc(NC(=O)Cc3ccccc3)ccc2O[C@@H]1CN(C)CC1CCCCC1,17.8%
10,Nc1nnc(SCC(=O)Nc2ccc(Cl)cc2O)s1,14.9%
11,C[C@@H]1CN([C@@H](C)CO)C(=O)c2cccc(NS(=O)(=O)c3ccccc3)c2O[C@@H]1CN(C)S(=O)(=O)c1ccc(F)cc1,65%
12,Cc1ccc(S(=O)(=O)N(C)C[C@H]2Oc3ccc(NC(=O)Cc4cn(C)c5ccccc45)cc3CC(=O)N([C@@H](C)CO)C[C@H]2C)cc1,15.7%
13,Cc1ccnc(NC(c2cccc([N+](=O)[O-])c2)c2ccc3ccc(C)nc3c2O)c1 (centres undefined),101% (active)
14,C[C@@H]1CN([C@@H](C)CO)C(=O)Cc2cc(NC(=O)Cc3ccccc3)ccc2O[C@@H]1CN(C)Cc1ccc(Oc2ccccc2)cc1,127% (active)
15,COc1ccc(NC(=S)SC)cc1OC,87.2% (active)
16,CC(=O)c1cccc(NC(=O)C(C)N(c2ccc(C)cc2)S(C)(=O)=O)c1 (centres undefined),14.6%
17,Cc1cc(C(=O)Nc2cccc3c2O[C@@H](CN(C)Cc2ccc(C(=O)O)cc2)[C@H](C)CN([C@@H](C)CO)C3=O)n(C)n1,0.233%
18,Cc1ccc(S(=O)(=O)Nc2ccc3c(c2)C(=O)N([C@@H](C)CO)C[C@@H](C)[C@@H](CN(C)Cc2ccc(C(=O)Nc4ccccc4N)cc2)O3)cc1,110% (active)
19,COc1cc(NC(=O)COc2ccc(Br)cc2)ccc1NC(=O)c1ccccc1Cl,13.7%
20,C[C@H]1CN([C@@H](C)CO)C(=O)c2cccc(NS(C)(=O)=O)c2O[C@@H]1CN(C)C(=O)Nc1ccc(F)cc1,-0.485%
